Granule exo inh – LAMP-1 surface exposure blockers, TALL-104 cells – cell-based, flow cytometry, MLPCN library, primary screen; AID 651702, 2012; inhibition, % at 10 µM; TALL-104 LAMP-1 surface exposure; cells stimulated with thapsigargin and PMA; 0.66% of 360,000 active;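 active means inhibition above about 55%, limit read from the data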
Beta2AR agonist – beta2AR agonists driving receptor internalization, primary screen, cell-based, FAP fluorogen, flow cytometry; Beta-2 adrenergic receptor (Homo sapiens), P07550; response, % (concentration not given with the values); 0.43% of 340,000 active; AID 504454, 2011; Am2.2-beta2AR cells;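 active means response above a set limit, near 3 SD of response in nonfluorescent compounds, cut at about 42% in these data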
Target sequence (P07550 whole entry, looked up): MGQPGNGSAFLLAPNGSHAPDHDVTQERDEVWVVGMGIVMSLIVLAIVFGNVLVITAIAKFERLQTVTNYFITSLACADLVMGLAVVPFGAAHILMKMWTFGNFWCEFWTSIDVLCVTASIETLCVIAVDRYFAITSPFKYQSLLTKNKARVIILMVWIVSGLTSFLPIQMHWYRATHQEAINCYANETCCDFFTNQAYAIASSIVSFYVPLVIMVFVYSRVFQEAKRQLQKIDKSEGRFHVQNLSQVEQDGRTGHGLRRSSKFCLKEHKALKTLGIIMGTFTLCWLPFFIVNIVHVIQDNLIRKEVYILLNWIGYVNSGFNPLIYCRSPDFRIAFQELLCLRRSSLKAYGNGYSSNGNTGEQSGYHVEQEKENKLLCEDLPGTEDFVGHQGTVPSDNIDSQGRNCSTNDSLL
NTR1 ag – agonists of human NTR1, primary screen, imaging, U2OS cells, beta-arrestin-GFP, high content; activation, % at 20 µM; 0.17% of 330,000 active; Neurotensin receptor type 1 (Homo sapiens), P30989; NTR1-U2OS beta-arrestin-GFP spot imaging, agonist mode; AID 493036, 2011;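 active means activation at or above 40% of the spot to cytoplasm intensity ratio, with at least 20 cells analyzed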;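 further: 0% = DMSO without peptide and 100% = 100 nM NTR1 peptide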
ABHD5-PLIN5 inh – ABHD5-PLIN5 interaction inhibitors, primary screen, cell lysate, split luciferase complementation, luminescence. Perilipin-5 (Homo sapiens) + 1-acylglycerol-3-phosphate O-acyltransferase ABHD5 (Homo …. Split G. princeps luciferase complementation, 4 h. inhibition, % at 4 µM. 0.78% of 360,000 active. AID 602281, 2012;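 active means inhibition above the mean inhibition across every tested compound plus 3 SD, cut at about 22% in these data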;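 further: 0% = DMSO only wells and the 100% control is not disclosed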
HTR2A ag – mouse Htr2a agonists via beta-arrestin recruitment, primary screen, cell-based, luminescence. 5-hydroxytryptamine receptor 2A (Mus musculus), P35363. CHO-K1 mHTR2A beta-arrestin complementation; percent of 30 µM serotonin response. activation, % at 7.6 µM. 0.66% of 360,000 active. AID 624169, 2012;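 active means activation above a run cutoff, the mean activation of all tested compounds plus 3 SD, cut at about 14% in these data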;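 further: 0% = plate median of compound wells and 100% = 30 µM serotonin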
OPRM1 ag – OPRM1 agonists via beta-arrestin recruitment, confirmation, counter-screen for mouse HTR2A agonist project, cell-based, luminescence, single concentration. shares compounds with HTR2A ag. U2OS OPRM1 beta-arrestin PathHunter; DMSO 0%, DAMGO 9.3 µM 100%. activation, % at 9.3 µM. 5.3% of 2,300 active;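 active means mean activation above the mean of DMSO-only wells plus 3 SD, cut at about 0.5% in these data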
HTR2A ag conf – mouse HTR2A agonists, beta-arrestin recruitment, confirmation, cell-based, luminescence, CHO-K1 PathHunter, triplicate. shares compounds with HTR2A ag. DMSO 0%, 30 µM serotonin 100%. activation, % at 7.6 µM. 19% of 2,300 active. AID 624381, 2012;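 active means mean activation across triplicates above the hit threshold derived in the original primary screen, cut at about 15% in these data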
The depositor's hits bear a star; ! = not active in a repeat. In the library only some 2.3% were active in any assay of this set; here they are far more common.

Results for CCOCCn1c(SCC(=O)OCc2ccccc2)nc2c1c(=O)[nH]c(=O)n2C ?
Granule exo inh: -2; Beta2AR agonist: 0; NTR1 ag: 1; ABHD5-PLIN5 inh: 9; HTR2A ag: 17*; OPRM1 ag: 0; HTR2A ag conf: 1

What do the screens show for `CCOc1ccc(/C=C2\CCC(C3CCCC3)C2=O)cc1OC` (configuration not stated)?
Granule exo inh: -6; Beta2AR agonist: -7; NTR1 ag: 3; ABHD5-PLIN5 inh: 3; HTR2A ag: -2

Results for Cc1c(Cl)cccc1NC(=O)NN1CCN(C)CC1 ?
Granule exo inh: 52; Beta2AR agonist: -4; NTR1 ag: 0; ABHD5-PLIN5 inh: 8; HTR2A ag: 9

Results for COC(=O)[C@]1(C)N[C@H](CN(C)S(=O)(=O)c2ccc(OC(F)(F)F)cc2)[C@@H]2C(=O)N(C)C(=O)[C@@H]21 ?
Granule exo inh: 15; Beta2AR agonist: -5; NTR1 ag: 0; ABHD5-PLIN5 inh: -2; HTR2A ag: -2

How did Cc1cccc(NC(=O)C2Cc3ccccc3O/C2=N\O)c1 (configuration not stated) do in these assays?
Granule exo inh: -1; Beta2AR agonist: -2; NTR1 ag: -1; ABHD5-PLIN5 inh: -3; HTR2A ag: 16*; OPRM1 ag: -1; HTR2A ag conf: -3

Results for CCCC(=O)N1CCCC1(C)C(=O)NCCc1ccccn1 (configuration not stated) ?
Granule exo inh: 9; ABHD5-PLIN5 inh: 0; HTR2A ag: 22*; OPRM1 ag: 0; HTR2A ag conf: 3

How did CCN(CC(=O)Nc1ccc(OC)cc1)CC(=O)N1CC(=O)Nc2ccccc21 do in these assays?
Granule exo inh: 1; Beta2AR agonist: 4; NTR1 ag: 1; ABHD5-PLIN5 inh: -5; HTR2A ag: -4

Results for COc1cccc(-c2c(-c3cc(OC)cc(OC)c3)n(C)c3ccc(-c4ccc5cc[nH]c5c4)cc23)c1 ?
Granule exo inh: 7; Beta2AR agonist: 11; NTR1 ag: -1; ABHD5-PLIN5 inh: -6; HTR2A ag: -1

Results for Clc1ccc(/C=N/NC2=Nc3cccc4cccc2c34)cc1 ?
Granule exo inh: -1; Beta2AR agonist: 2; NTR1 ag: 9; ABHD5-PLIN5 inh: 3; HTR2A ag: 15*; OPRM1 ag: 0; HTR2A ag conf: 2

How did O=C(CC[C@H]1O[C@@H](n2cnc3c(NC(=O)c4ccccc4)ncnc32)[C@H](O)[C@@H]1O)NCc1ccc(OC(F)(F)F)cc1 do in these assays?
Granule exo inh: -2; ABHD5-PLIN5 inh: 1; HTR2A ag: 11

What do the screens show for `CN(C)S(=O)(=O)c1ccc(Cl)c(NC(=O)CN2CCc3ccccc3C2)c1`?
Granule exo inh: -2; Beta2AR agonist: 1; NTR1 ag: 2; ABHD5-PLIN5 inh: -2; HTR2A ag: 23*; OPRM1 ag: 0; HTR2A ag conf: 82*

Results for COc1ccc(CCNC(=O)c2ccc3c(c2)S(=O)(=O)N=C2CCCCCN23)cc1 ?
Granule exo inh: 2; Beta2AR agonist: -7; NTR1 ag: 0; ABHD5-PLIN5 inh: 14; HTR2A ag: -3

What do the screens show for `CC(C)C(=O)Nc1ccc(C(=O)NNC(=S)NC(=O)c2ccco2)cc1`?
Granule exo inh: -1; NTR1 ag: 2; ABHD5-PLIN5 inh: 2; HTR2A ag: 15*; OPRM1 ag: -1; HTR2A ag conf: 2

How did CCOc1ccc(-c2nnc3ccc(SCC(=O)Nc4nc5ccc(C)cc5s4)nn23)cc1 do in these assays?
Granule exo inh: 5; Beta2AR agonist: -12; NTR1 ag: 4; ABHD5-PLIN5 inh: -6; HTR2A ag: 17*; OPRM1 ag: 0; HTR2A ag conf: -2

Results for Cc1ccc(Cl)cc1NS(=O)(=O)N1CCOCC1 ?
Granule exo inh: -4; Beta2AR agonist: 5; NTR1 ag: 1; ABHD5-PLIN5 inh: 5; HTR2A ag: 4

How did Cn1cccc1/C=C1\SC(=O)N(c2ccc(O)cc2)C1=O do in these assays?
Granule exo inh: -10; Beta2AR agonist: 12; NTR1 ag: 0; ABHD5-PLIN5 inh: 7; HTR2A ag: 3

Results for CCc1cccc(C)c1NC(=O)CC(C)(C)CC(=O)O ?
Granule exo inh: -1; Beta2AR agonist: 0; NTR1 ag: 0; ABHD5-PLIN5 inh: -6; HTR2A ag: 18*; OPRM1 ag: 0; HTR2A ag conf: -3

How did COc1ccc(N2C(=O)CC(Sc3nc(C)cc(C)c3C#N)C2=O)cc1 (configuration not stated) do in these assays?
Granule exo inh: -4; Beta2AR agonist: -13; NTR1 ag: 0; ABHD5-PLIN5 inh: 7; HTR2A ag: -3

Results for Cc1c(C(=O)Nc2ccc(S(=O)(=O)N3CCOCC3)cc2)cccc1[N+](=O)[O-] ?
Granule exo inh: 0; Beta2AR agonist: 1; NTR1 ag: 1; ABHD5-PLIN5 inh: 1; HTR2A ag: 19*; OPRM1 ag: 0; HTR2A ag conf: 1

Results for O=C(Nc1ccc(S(=O)(=O)NCc2ccco2)cc1)C1CCCCC1 ?
Granule exo inh: -3; Beta2AR agonist: 2; NTR1 ag: -1; ABHD5-PLIN5 inh: -3; HTR2A ag: -5

What do the screens show for `COc1ccccc1CNCC(=O)Nc1ccccc1-n1cccc1`?
Granule exo inh: -4; Beta2AR agonist: 3; NTR1 ag: 1; ABHD5-PLIN5 inh: 3; HTR2A ag: 16*; OPRM1 ag: 0; HTR2A ag conf: 8

What do the screens show for `Cc1ccc(C(=O)NNC(=O)Cn2ccc(C(F)(F)F)n2)o1`?
Granule exo inh: 0; Beta2AR agonist: 3; NTR1 ag: -1; ABHD5-PLIN5 inh: 1; HTR2A ag: 16*; OPRM1 ag: -1; HTR2A ag conf: -1

How did CC(C)c1nc2sc3c(=O)[nH]cnc3c2c2c1CCC2 do in these assays?
Granule exo inh: 4; Beta2AR agonist: -6; NTR1 ag: 11; ABHD5-PLIN5 inh: 0; HTR2A ag: 2

How did Cc1ccc(Sc2cc(NCCCO)c([N+](=O)[O-])c3nonc23)cc1 do in these assays?
Granule exo inh: 0; Beta2AR agonist: 19; NTR1 ag: 4; ABHD5-PLIN5 inh: 3; HTR2A ag: 0

Assay outcomes (PubChem BioAssay)
